Test results: ChEMBL document CHEMBL3988442, “University of Dundee, Small-Polar-MMV Screening Library” (2021)
In all, about 48,000 compounds went through this assay and about 13,000 (27%) showed an effect of 50% or more. This is one part of the list.

Test system: Wolbachia pipientis
Assay: Anti-Wolbachia Cell-Based Screen
Assay type: functional
Set-up: scale not given: in the data most compounds retested in dose-response had high values
Conditions: 5 µM

First: CCC(O)CN1CCN(C(=O)Cc2c(C)nc(C)[nH]c2=O)CC1 (centres undefined)
Second: CCC(O)CN1CCN(C(=O)Cc2cc(C)ccc2OC)CC1 (centres undefined)
The “Percent Effect” value of the first is lower: -7.478% for the first, 134% for the second.

Compared with `CCOCC(O)CN1CCN(C(=O)Cc2ccc(C)nc2)CC1` (centres undefined), `CCOCC(O)CN1CCN(C(=O)Cc2ccccc2C)CC1` (centres undefined) is higher in “Percent Effect” value: -10.97% for the first, -8.235% for the second.

Going from `CCC(O)CN1CCN(C(=O)Cc2ccc(OC)cc2OC)CC1` (centres undefined) to `CCC(O)CN1CCN(C(=O)Cc2nc(-c3ccco3)oc2C)CC1` (centres undefined), the “Percent Effect” value falls from 102.8% to -5.833%.

Compared with `COCCN1C[C@H]2CC[C@@H]1CN(Cc1ccc3ccccc3n1)C2`, `CCOCCC(=O)N1C[C@H]2CC[C@@H]1CN(Cc1ccncc1)C2` is lower in “Percent Effect” value: 26.94% for the first, 3.16% for the second.

First: CN1CCN(S(=O)(=O)c2cccc(F)c2)Cc2cccnc21.O=C(O)C(F)(F)F
Second: CN1CCN(S(=O)(=O)c2ccccc2)Cc2cccnc21.O=C(O)C(F)(F)F
The “Percent Effect” value of the first is higher: 100.3% for the first, 87.5% for the second.

Going from `CCc1ccc(CN2CCN(C)c3ncccc3C2)o1.O=C(O)C(F)(F)F.O=C(O)C(F)(F)F` to `Cc1ccc(N2CCN(C)c3ncccc3C2)nn1.O=C(O)C(F)(F)F`, the “Percent Effect” value falls from 45.7% to 6.797%.

Going from `Cc1cnc(N2CCN(C)c3ncccc3C2)nc1.O=C(O)C(F)(F)F` to `Cc1ncsc1CN1C[C@@H]2CCCO[C@@H]2[C@H](Nc2ccccn2)C1.O=C(O)C(F)(F)F.O=C(O)C(F)(F)F`, the “Percent Effect” value rises from 1.496% to 103.9%.

Going from `Cl.Cl.c1ccc(COC[C@@H]2CCC[C@@]23CNCCO3)nc1` to `Cl.Cl.c1ccc(COC[C@H]2CCC[C@@]23CNCCO3)nc1`, the “Percent Effect” value falls from 92.25% to 88.66%.

Compared with `Fc1cccnc1N1CCC2(CNCCC2(F)F)C1` (centres undefined), `CN1Cc2ccccc2NC(=O)C12CCNC2` (centres undefined) is higher in “Percent Effect” value: 8.279% for the first, 111% for the second.

Going from `Cc1ccc(N2CC[C@@H]3CN(Cc4c[nH]cn4)C[C@@H]3C2)nn1` to `CN1CCCCC1c1ccc(-n2ccnc2)nc1` (centres undefined), the “Percent Effect” value rises from -8.039% to 128%.

Going from `CN1CCC2(Cc3ccccc3NC2=O)C1` (centres undefined) to `CN1CCN2C(=O)N(c3ccccc3)C[C@H]2C1`, the “Percent Effect” value rises from -15.76% to 3.165%.

Going from `CN1CCN2C[C@@H](CO)[C@H](c3ccccc3)[C@H]2C1` to `OC[C@@H]1CN2CCN(c3ccccn3)C[C@@H]2[C@H]1c1ccccc1`, the “Percent Effect” value falls from 108.7% to 91.03%.

Compared with `Cc1nc(CC(=O)N2CCN(C)CC2c2ccccc2)cs1` (centres undefined), `OC[C@H]1CN2CCN(c3ccccn3)C[C@@H]2[C@@H]1c1ccccc1` is higher in “Percent Effect” value: -2.978% for the first, 97.55% for the second.

Compared with `O=C(Cc1ccc(-n2cccn2)cc1)N1CCN2CCCCC2C1` (centres undefined), `O=C(c1ccc(-n2ccnc2)nc1)N1CCN2CCCCC2C1` (centres undefined) is lower in “Percent Effect” value: 0.2002% for the first, -5.274% for the second.

Going from `N#Cc1cccc(N2CCOC3(CNCCOC3)C2)n1` (centres undefined) to `Cc1nc(C2(NCc3cc(C#N)ccc3F)CCCCC2)no1`, the “Percent Effect” value rises from -42.42% to 11.5%.

Compared with `Cc1cc(CN2C[C@@H]3COC[C@]3(CNS(C)(=O)=O)C2)no1.O=C(O)C(F)(F)F`, `Cc1cc(CN2C[C@@H]3CCCO[C@@H]3[C@H](NS(C)(=O)=O)C2)no1.O=C(O)C(F)(F)F` is lower in “Percent Effect” value: -0.4635% for the first, -7.292% for the second.

First: Cc1nc(C2(NCc3cccc(F)c3F)CCCCC2)no1
Second: Cc1nc(C2(NCc3ccc(C#N)cc3F)CCCCC2)no1
The “Percent Effect” value of the first is lower: -2.659% for the first, 2.337% for the second.

Going from `Cc1nc(C2(NCC(=O)NCc3cccs3)CCCCC2)no1` to `Cc1nc(C2(NCC(=O)NC(=O)Nc3ccccc3)CCCCC2)no1`, the “Percent Effect” value falls from 113.6% to 112.9%.

First: Cc1nc(C2(NCC(=O)NC(=O)NCC(F)(F)F)CCCCC2)no1
Second: CCS(=O)(=O)N[C@@H]1CN(Cc2cc(C)on2)C[C@@H]2CCCO[C@@H]21.O=C(O)C(F)(F)F
The “Percent Effect” value of the first is higher: 132.3% for the first, -1.229% for the second.

First: Cc1cccnc1CCNC(=O)[C@@]12CNC[C@@H]1CN(S(C)(=O)=O)C2
Second: Cc1cccnc1CC(C)NC1CCSCC1 (centres undefined)
The “Percent Effect” value of the first is lower: -16.39% for the first, -10.51% for the second.

Compared with `CC(Cc1c(F)cccc1F)NC(=O)CSCC(N)=O` (centres undefined), `COCC(=O)NC(C)Cc1cccc(Br)c1` (centres undefined) is lower in “Percent Effect” value: -4.817% for the first, -14.37% for the second.

Compared with `CCNC(=O)CN1CCSC2(CCCCC2)C1`, `CCN(CC)C(=O)C1CCC2(CCNCC2)O1.Cl` (centres undefined) is higher in “Percent Effect” value: -30.52% for the first, -5.53% for the second.

Compared with `Cc1noc(C)c1CN1C[C@@H]2CCCO[C@@H]2[C@H](NS(C)(=O)=O)C1.O=C(O)C(F)(F)F`, `CCOCCN1C[C@@H]2CCCO[C@@H]2[C@H](NC(=O)c2cnoc2C)C1.O=C(O)C(F)(F)F` is higher in “Percent Effect” value: -5.766% for the first, 102.3% for the second.

Compared with `Cc1oncc1C(=O)N[C@@H]1CN(C2CCC2)C[C@@H]2CCCO[C@@H]21.O=C(O)C(F)(F)F`, `Cc1oncc1C(=O)N[C@@H]1CN(CC2CC2)C[C@@H]2CCCO[C@@H]21.O=C(O)C(F)(F)F` is higher in “Percent Effect” value: 88.41% for the first, 91.11% for the second.

Going from `O=C(O)C(F)(F)F.O=C(O)C(F)(F)F.O=C(O)C(F)(F)F.c1ccc(CN2C[C@@H]3CCCO[C@@H]3[C@H](Nc3ccccn3)C2)nc1` to `Cc1cc(CN2C[C@@H]3CCCO[C@@H]3[C@H](Nc3ccccn3)C2)no1.O=C(O)C(F)(F)F.O=C(O)C(F)(F)F`, the “Percent Effect” value rises from -7.621% to 7.146%.

Going from `O=C(CC1CC1)N[C@@H]1CN(Cc2ccncc2)C[C@@H]2CCCO[C@@H]21.O=C(O)C(F)(F)F.O=C(O)C(F)(F)F` to `O=C(CC1CC1)N[C@@H]1CN(Cc2cccnc2)C[C@@H]2CCCO[C@@H]21.O=C(O)C(F)(F)F.O=C(O)C(F)(F)F`, the “Percent Effect” value rises from -9.965% to -3.357%.

Going from `CC(C)c1cc(N2CCCC3(CCN(C)C3)C2)ncn1` (centres undefined) to `CC(C)c1cc(CN2CCNCC2)no1`, the “Percent Effect” value rises from 23.89% to 116.8%.

Going from `Cc1nn(CCNC(C)Cn2ccnc2)c(C)c1Cl` (centres undefined) to `CCc1cc(N2CCNCC2)n2nc(C)c(C)c2n1`, the “Percent Effect” value falls from -2.201% to -8.161%.

Going from `CCc1noc(C(C)N2CCNCC2)n1` (centres undefined) to `NC(=O)CN1CCCCC1c1ccc(-n2ccnc2)nc1` (centres undefined), the “Percent Effect” value rises from 13% to 114.9%.

With `CN1CCC2(CC1)C(=O)N(c1cccnc1)c1ccc(F)cc12.Cl` the “Percent Effect” value was -1.333%.
